Most compounds without a hit are left out; they make up all but 12% or so of the library.
AmpC detergent – AmpC beta-lactamase inhibition with detergent present | Potency, µM (series often up to 114 µM), without a hit: at the highest dose activity change, negative = inhibition, actives largely listed as inhibitors | P00811 | AmpC hydrolysis of nitrocefin, absorbance 480 nm, 0.01% Triton | AID 485294 | 370,000 tested, 0.041% active;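 further: 0% = no-compound wells and -100% = no-enzyme wells; nearly all actives have a fitted effect of over 25% in size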
Target sequence (P00811 whole entry, looked up): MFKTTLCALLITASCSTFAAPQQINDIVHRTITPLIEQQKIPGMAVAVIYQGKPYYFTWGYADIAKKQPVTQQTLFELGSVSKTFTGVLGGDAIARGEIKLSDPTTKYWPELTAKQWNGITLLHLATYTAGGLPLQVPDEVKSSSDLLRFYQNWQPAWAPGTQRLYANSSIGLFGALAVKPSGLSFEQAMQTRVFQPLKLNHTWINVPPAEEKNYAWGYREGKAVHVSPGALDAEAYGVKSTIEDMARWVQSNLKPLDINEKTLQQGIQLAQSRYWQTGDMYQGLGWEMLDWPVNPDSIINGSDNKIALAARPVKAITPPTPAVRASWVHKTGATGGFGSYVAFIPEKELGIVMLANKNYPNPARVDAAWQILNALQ
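AmpC (5.3 nM in the dispensed reagent) in 20 mM phosphate pH 7.0 with 0.01% (detergent screen) or 0.0001% Triton X-100 was preincubated with compounds for 15 min at room temperature. Nitrocefin was then added from an 800 uM solution, and hydrolysis was followed at 480 nm.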
SARS PLpro yeast – SARS-CoV PLP inhibition in yeast. S. cerevisiae expressing SARS-CoV PLpro, growth rescue. Potency, µM (top dose mostly 32.9 µM), without a hit: at the highest dose activity, positive = growth rescue, hits mostly activators. 330,000 tested, 0.19% active. AID 485353; calls by dose curve; further: 0% is about no effect; nearly all actives have a fitted effect of over 55% in size
AmpC no deterg – inhibitors of E. coli AmpC beta-lactamase without detergent. P00811. AmpC nitrocefin hydrolysis, absorbance 480 nm, 0.0001% Triton. Potency, µM (highest dose often 57.1 µM), for inactives: at the top dose activity change, negative = inhibition, hits mostly inhibitors. 330,000 tested, 0.52% active;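 further: plate controls were no compound for no effect and no enzyme for full effect; nearly all actives have a fitted effect of over 20% in size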
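20 mM phosphate pH 7.0 + 0.01% (detergent screen) or 0.0001% Triton X-100; 5.3 nM AmpC reagent; cpd preinc 15 min RT; nitrocefin (800 uM stock) to start; A480 q20 s × 4 min; Activity was normalised to no-enzyme and no-compound control wells.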
Pf growth 96h – inhibits malaria parasite growth, 96 h; P. falciparum luciferase reporter growth, 96 h; Potency, µM (titrated, usually from 28.7 µM), inactives show top-dose activity change, negative = inhibition, usual class: inhibitors; 320,000 tested, 6.9% active; further: on the % scale 0 is the no-effect control and ±100 the full control effect
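Two parasite generations (96 h, 37 C, 5% CO2) of compound exposure in infected erythrocytes (0.05% parasitemia, 2% hematocrit). Luciferase-reporter P. falciparum; decreased luminescence indicates inhibited growth, aimed at apicoplast-acting delayed death.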
Sm TGR block – S. mansoni TGR enzyme inhibition. Q962Y6. purified TGR, DTNB reduction, TNB absorbance 405 nm. Potency, µM (top dose mostly 114 µM), inactives show at the highest dose activity change, negative = inhibition, most hits filed as inhibitors. 360,000 tested, 3% active. AID 485364; further: on the % scale 0 is the no-effect control and ±100 the full control effect; nearly all actives have a fitted effect of over 60% in size
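Kinetic colorimetric format: TGR-catalysed, NADPH-driven DTNB reduction monitored via TNB absorbance. Enzyme dispensed at 20 nM; compound exposure 15 min at room temperature before reaction start.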
Pf growth 48h – P. falciparum growth inhibition at 48 hours (one generation); Potency, µM (series often up to 28.7 µM), inactives show at the highest dose activity change, negative = inhibition, most hits filed as inhibitors; P. falciparum luciferase growth in erythrocytes, 48 h; AID 504832; 310,000 tested, 5.9% active; further: on the % scale 0 is the no-effect control and ±100 the full control effect
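Cell-based growth assay: transgenic P. falciparum expressing firefly luciferase, cultured in red cells within RPMI 1640 containing 0.5% w/v Albumax, 24 mM bicarbonate and gentamycin. A drop in luciferase activity indicates inhibition.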
Numbers without * were called inactive; ? = inconclusive; · = not tested or not shown. Unless noted, the call rests on the fitted dose curve; in most records, active means well fitted curve in the direction sought with a large enough effect; inconclusive means small, poorly fitted or top-dose-only effect, or another doubt; inactive means no such curve, though single readings can be large; an effect the other way counts as inactive or inconclusive. Potency means the concentration at half of the fitted maximal effect.

SMILES | AmpC detergent | SARS PLpro yeast | AmpC no deterg | Pf growth 96h | Sm TGR block | Pf growth 48h
CN(C)C(=O)NC(Nc1cccc([N+](=O)[O-])c1)C(Cl)(Cl)Cl (stereo not given) | 6.1% | 0.7% | -30.2% | 20.0% | 20µM* | ?
CCOCCCNC(=O)c1ccc2nc(-c3ccc(OC)c(OC)c3)c(-c3ccc(OC)c(OC)c3)nc2c1 | -3.8% | 0.3% | 180.7% | 14.1% | 9.6% | 3.7µM*
Cn1ccnc1C(=O)c1ccc(N)cc1 | 7.0% | -0.5% | -15.9% | 35.6% | 6.6% | 15.3%
O=C(N/N=C/c1ccccc1)c1ccc(OCc2ccccc2)cc1 | -0.5% | -1.2% | -4.9% | -21.8% | -1.1% | 20.3%
S=C(NCCCCc1ccccc1)NCc1ccccc1 | -0.5% | 1.0% | -33.6% | ? | -0.2% | 9.9%
C[C@@H](O)C1NC(=O)[C@H](CCCCN)NC(=O)c2cc([N+](=O)[O-])cc(I)c2OCC[C@@H](C(N)=O)NC1=O (stereo not given in full) | ? | -6.8% | 34.1% | -0.2% | -4.1% | 17.7%
CC1CCC(NC(=O)c2cc(C3CC3)nn2-c2ccccc2)CC1 (stereo not given) | -8.2% | 0.0% | -7.6% | ? | -0.8% | ?
CCn1cnc2c1c(=O)n(Cc1cccc([N+](=O)[O-])c1)c(=O)n2Cc1ccccc1 | -1.6% | 5.3% | 28.9% | ? | -0.2% | 8.28µM*
CCCCCCc1cc2cc(/C(N)=N/NC(=O)c3ccncc3)c(=O)oc2cc1O | 5.4% | 1.8% | -14.0% | 20.5% | 0.1% | 3.29µM*
CCC(=O)N1CCc2cc(S(=O)(=O)NC(C(=O)NCCc3ccc(Cl)cc3)C(C)C)ccc21 (stereo not given) | 0.7% | · | · | · | -0.4% | ·
CCCC(C(=O)NC1CCCC1)N(Cc1ccccc1)C(=O)c1snc(C(N)=O)c1N (stereo not given) | 5.3% | 0.1% | 1.0% | 32.5% | 4.8% | ?
COc1ccc(NS(=O)(=O)c2csc(C(N)=O)c2)cc1 | 1.8% | -2.3% | -10.1% | ? | -13.8% | 7.38µM*
Cc1cccc(CNC(=O)C(=O)Nc2ccccc2C)c1 | -1.4% | · | · | · | 12.1% | ·
O=C(CSc1nnc(Cc2cccs2)n1CCc1ccccc1)N1CCCc2ccccc21 | 1.2% | -4.4% | 10.9% | · | -4.1% | 9.28µM*
O=C(NC(=S)Nc1nc(-c2ccc(Br)cc2)cs1)c1ccco1 | 4.2% | -1.5% | -18.8% | 4.4% | ? | 29.1%
CN1CCN(S(=O)(=O)c2cnccc2N2CCN(c3cccc(Cl)c3)CC2)CC1 | -7.1% | 2.5% | 320.1% | 2.62µM* | -1.8% | 2.62µM*
CCOC(=O)c1[nH]c(C)c(CN(Cc2ccco2)C(=O)C(F)(F)F)c1C | -7.1% | 17.4% | 19.2% | 1.1% | -9.4% | 10.4µM*
CCc1c(C)c(C#N)c2nc3ccccc3n2c1NC | -9.9% | 1.5% | -7.0% | -17.2% | 14.0% | -12.0%
CC(=O)N1CCCN(Cc2cn(-c3cc(C)ccc3C)nc2-c2ccccc2)CC1 | 7.5% | 1.1% | 129.3% | -18.0% | -0.4% | 16.5µM*
CC1CCC(NC(=O)CCNC(=O)c2ccccc2)CC1 (stereo not given) | -9.9% | -3.2% | -17.7% | -3.6% | 8.4% | 3.0%
CCOC(=O)c1sc(-c2ccc(F)cc2)cc1NC(=O)Nc1ccccc1OC | 3.6% | -9.9% | -36.0% | 8.28µM* | 3.8% | ?
CN(C)c1ccc(CNC(=O)c2cc3ccccn3n2)cc1 | -0.2% | · | · | · | 1.8% | ·

Screens as filed in PubChem BioAssay.
